SMILES strings stand for the structures. Results filed as inconclusive are left out. A call without a number means that no potency is given here. The source made the active and inactive calls. Calls follow the shape of the dose curve; as a rule, active = well fitted curve in the direction sought with a large enough effect; inconclusive = small, poorly fitted or top-dose-only effect, or another doubt; inactive = no such curve, though single readings can be large or run the other way.
Potency is read from the fitted curve at half-maximal effect.

A short description of the test: Cytometric Cell-Based qHTS for Inhibitors of the mTORC1 Signaling Pathway in MEF (Tsc2-/-, p53-/-) Cells (AID 2660). To be noted: mTORC1 pathway cytometry; series mostly up to 38.3 µM. The source says:
NIH Molecular Libraries Probe Production Centers Network [MLPCN]
NIH Chemical Genomics Center [NCGC]
Assay Submitter (PI): Blenis, John; Hoffman, Greg; Harvard University
NCGC Assay Overview: The mammalian target of rapamycin (mTOR) is an intracellular serine/threonine kinase Aberrant regulation of mTOR signaling plays a causative role in a number of human diseases, including cancer, benign tumors such as lymphangioleiomyomatosis (LAM) and Tuberous Sclerosis Complex (TSC), and metabolic diseases such as diabetes and obesity. This project aims to identify inhibitors of ribosomal protein S6 (rpS6) phosphorylation. The phosphorylation of rpS6 is a key event downstream of mTOR activation. The assay uses a phospho-specific antibody of phospho-rpS6 to detect inhibitors of mTOR activation. Mutations in the Tsc1 and Tsc2 genes are the underlying genetic lesions responsible for TSC, causing constitutive activation of the mTORC1 pathway and leading to profound effects on cell metabolism. Aberrant metabolism in cancer has recently received significant attention as a target to develop therapeutic agents in the treatment of cancer.1 As Tsc2-/- cells have lost the ability to respond to energy and growth factor deprivation, these cells are unable to properly down regulate cellular biosynthetic processes in response to metabolic stress, and are thus extremely sensitive to glucose deprivation-induced death.2 A central goal of this project is to explore the unique cell survival and metabolic properties of cells with Tsc1 or Tsc2 by screening for compounds that selectively target the Tsc2-/- MEFs by screening both Tsc2-/- and WT MEF cell lines. We hope to better understand these aspects of TSC physiology in order to exploit them for therapeutic benefit.
NCGC Acumen Assay Protocol Summary:
For quantitative high throughput analysis of mTORC1 signaling, we developed a cell-based assay for immuno-fluorescence based detection of rpS6 phosphorylation on the Acumen Explorer that will be used a platform for the primary small molecule screen. Mouse embryonic fibroblasts (MEFs) are cultured in 1536-well plates using DMEM + 10% FBS. Twenty-four hrs after plating, test compounds (solubilized in DMSO) are delivered and incubated with the cells for 24 hrs at 37 degree Celsius. Following the incubation, media with compound is aspirated and the cells are fixed in 4% paraformaldehyde (PFA) containing PBS + 0.2% TX-100. Next, PFA is aspirated, cells are washed two times with PBS plus 0.2% TX-100 and the cells are blocked for 1 hr at room temperature (blocking buffer: LiCOR Blocking Buffer plus 0.2% TX-100). This is followed by aspiration and staining with Alexa-488 conjugated-phospho-rpS6 Ser235/236 antibody for 2 hours at room temperature (Cell Signaling Technology # 4803, 1:50 dilution in blocking buffer). Cells are washed two times with PBS plus 0.2% TX-100, and stained with 10 uM propidium iodide (PI) for 20-25 minutes for cell number measurement (1:500 dilution of Hoescht staining is also added for IN Cell imaging). The plates are scanned on the Acumen Explorer laser scanning instrument (TTP Labtech) using the 488nm laser for simultaneous excitation of the Alexa-488 and PI. The fluorescence emission from the Alexa-488 conjugated rpS6 phospho-235/236 antibody staining is selected using a […] band pass filter. Fluorescence emission from the PI stain is selected using a 575-640 nm band pass filter. The normalized phospho-S6 staining is calculated as the ratio of the integrated Alexa 488 intensity divided by the integrated PI intensity for the single concentration rapamycin control (7.5 nM) and DMSO columns. […] Inhibition of the pathway is defined based on the normalized phospho-S6 intensity in rapamycin treated cells. […]
For orientation: In qHTS, concentration-response curves come from the screen itself.
As to `Cc1cc(N)c2ccccc2[n+]1CCCCCCCCCC[n+]1c(C)cc(N)c2ccccc21`, the Potency entry is “inactive”.

Regarding `CCCCCCCCCCCCCCCC(=O)NCCO`, the Potency result was “inactive”.

On to `CC(C)(C(=O)O)c1ccc(C(O)CCCN2CCC(C(O)(c3ccccc3)c3ccccc3)CC2)cc1` (stereo not given), for which the Potency entry was “inactive”.

As to `C[C@]12C[C@H](O)[C@H]3[C@@H](CCC4=CC(=O)CC[C@@]43C)[C@@H]1CC[C@@H]2C(=O)CO`, the Potency result was “inactive”.

Turning to `CC(C)C(=O)c1c(C(C)C)nn2ccccc12`, the Potency entry was “inactive”.

On to `COCCOC(=O)C1=C(C)NC(C)=C(C(=O)OC/C=C/c2ccccc2)C1c1cccc([N+](=O)[O-])c1` (stereo not given), for which the Potency result was “inactive”.

Take `CC1=C(/C=C/C(C)=C/C=C/C(C)=C/C(=O)O)C(C)(C)CCC1`: the Potency entry is “inactive”.

As to `CNCCCC1c2ccccc2C=Cc2ccccc21`, the Potency entry is “inactive”.

Consider `CCN(CC)CCOC(=O)C1(C2CCCCC2)CCCCC1`, for which the Potency result was “inactive”.

On to `CN(C)CCCN1c2ccccc2CCc2ccccc21`, for which the Potency result is “inactive”.

In the case of `CNC(=O)Oc1ccc2c(c1)[C@]1(C)CCN(C)[C@@H]1N2C`, the Potency entry is “inactive”.

As for `CC(CN(C)C)CN1c2ccccc2CCc2ccccc21` (stereo not given), the Potency result is “inactive”.

On to `CC(C)(C)c1onc(OCP(=O)(O)O)c1CC(N)C(=O)O` (stereo not given), for which the Potency entry is “inactive”.

For the compound `CC1=C(CC(=O)O)c2cc(F)ccc2/C1=C\c1ccc(S(C)(=O)=O)cc1`, the Potency entry was “inactive”.

Take `CN(C)CCCN1c2ccccc2Sc2ccc(Cl)cc21`: the Potency result was “inactive”.

Turning to `CNCC(O)c1ccc(O)c(O)c1` (stereo not given), the Potency entry is “inactive”.

Regarding `C#CCN(C)Cc1ccccc1`, the Potency entry is “inactive”.

With `O=C1N=C(O)CN1/N=C/c1ccc(-c2ccc([N+](=O)[O-])cc2)o1`, the Potency entry is “inactive”.

`CN(C)CCC=C1c2ccccc2CCc2ccccc21`: the Potency entry was “inactive”.

On to `Nc1ncnc2c1ncn2[C@@H]1O[C@H](CO)[C@@H](O)[C@H]1O`, for which the Potency entry was “inactive”.

Regarding `C=Cc1c(C)c2cc3[nH]c(cc4nc(cc5nc(cc1[nH]2)C(C)=C5CCC(=O)O)C(CCC(=O)O)=C4C)c(C)c3C=C`, the Potency entry was “inactive”.

With `NC(=O)c1ncn([C@@H]2O[C@H](CO)[C@@H](O)[C@H]2O)n1`, the Potency entry was “inactive”.

Regarding `CN(C)CC[C@@H](c1ccc(Cl)cc1)c1ccccn1`, the Potency result was “inactive”.

On to `CC(CN1c2ccccc2Sc2ccccc21)N(C)C` (stereo not given), for which the Potency entry is “inactive”.

`CCCn1cnc2c1c(=O)n(CCCCC(C)=O)c(=O)n2C`: the Potency entry is “inactive”.

In the case of `CN(C)CCOC(C)(c1ccccc1)c1ccccn1` (stereo not given), the Potency entry is “inactive”.

As to `CC(=O)OCC(=O)[C@@]1(O)CC[C@H]2[C@@H]3CCC4=CC(=O)CC[C@]4(C)[C@H]3C(=O)C[C@@]21C`, the Potency entry was “inactive”.

With `CC(C)(C)[C@]1(O)CCN2C[C@H]3c4ccccc4CCc4cccc(c43)[C@@H]2C1`, the Potency result is “inactive”.

For the compound `OCc1cc(C(O)CNCCCCCCOCCCCc2ccccc2)ccc1O` (stereo not given), the Potency result is “inactive”.

With `C[C@]12CC[C@@H]3c4ccc(O)cc4CC[C@H]3[C@@H]1CCC2=O`, the Potency entry was “inactive”.

As for `NC(N)=NCCC[C@H](N)C(=O)O`, the Potency result is “inactive”.

In the case of `CC(C(O)c1ccc(O)cc1)N1CCC(Cc2ccccc2)CC1` (stereo not given), the Potency entry was “inactive”.

Take `C[C@](N)(Cc1ccc(O)cc1)C(=O)O`: the Potency entry is “inactive”.

Regarding `CCN(CC)C(C)CN1c2ccccc2Sc2ccccc21` (stereo not given), the Potency result was “inactive”.

In the case of `CCN(CC)CCCC(C)Nc1c2ccc(Cl)cc2nc2ccc(OC)cc12` (stereo not given), the Potency was 16.5 µM (active).

`CC(C)NC[C@H](O)c1ccc(O)c(O)c1`: the Potency result was “inactive”.

In the case of `CC1=C(CC(=O)O)c2cc(F)ccc2/C1=C\c1ccc(S(C)=O)cc1` (stereo not given), the Potency entry was “inactive”.

As to `Nc1cc(=O)[nH]c(N)n1`, the Potency result was “inactive”.

As to `N=c1c[n+](N2CCOCC2)[n-]o1`, the Potency result is “inactive”.

On to `NC1CCN(c2cccc(Cl)n2)CC1`, for which the Potency entry was “inactive”.

For the origin of these results see PubChem BioAssay (NCATS).
